Laboratory results taken from PubChem BioAssay (EPA / NIEHS).
The source made the active and inactive calls. The calls were made as follows: active = hit-call score of the fitted dose curve at least 0.9, where 1 is the maximum; inactive = score below 0.9.

read-out: Vascular cell adhesion molecule 1 (VCAM1), VCAM1 (gene 7412); assay: BSK_4H_VCAM1: BioMAP Diversity Plus: 4H Assay for Vascular cell adhesion molecule 1 (VCAM1) Biomarker Activity (AID 2283033); conditions: primary human endothelial cells (HUVEC); actives raise or lower the signal
Description: BSK_4H is a cell-based, multiplexed-readout assay that uses umbilical vein endothelium, a human vascular primary cell, with measurements taken at 24 hours after chemical dosing in a 96-well plate.BSK_4H_VCAM1 is an assay component measured in the BSK_4H assay. It measures VCAM-1 antibody related to regulation of gene expression using ELISA technology.Data from the assay component BSK_4H_VCAM1 was analyzed into 1 assay endpoint. This assay endpoint, BSK_4H_VCAM1, was analyzed with bidirectional fitting relative to DMSO as the negative control and baseline of activity. Using a type of binding reporter, gain or loss-of-signal activity can be used to understand changes in the signaling as they relate to the gene VCAM1. Furthermore, this assay endpoint can be referred to as a primary readout, because this assay has produced multiple assay endpoints where this one serves a signaling function. To generalize the intended target to other relatable targets, this assay endpoint is annotated to the cell adhesion molecules intended target family, where the subfamily is Immunoglobulin CAM.
The levels of cell surface (or secreted, indicated by the prefix "s") biomarker endpoints were measured by ELISA. Overt cytotoxicity to cells in confluent adherent cultures (all systems other than the BT system) was assessed by measuring total protein levels using sulforhodamine B (SRB) staining in parallel cultures at the time of biomarker measurements, indicated as SRB endpoints. For proliferation assays for adherent cell types, individual cell types are cultured at sub-confluence and relative cell numbers quantified by SRB staining at time points optimized for each system (48 h: 3C and CASM3C systems; 72 h: BT and HDF3CGF systems; 96 h: SAg system). SRB was performed by staining cells with 0.1% SRB after fixation with 10% TCA and reading wells at 560 nm.Viability and proliferation of PBMC (T cells) was quantified by Alamar Blue reduction for the SAg and BT systems. For PBMC viability (referred to as PBMC Cytotoxicity within the assay endpoint names), cells were plated (75,000/well in a 96-well plate) and then chemical samples added for 1 h before addition of activators, SEB and TSST-1 (20 ng/mL final concentration each). Cells were incubated for 90 h. Then, Alamar Blue (20 uL/well) (Invitrogen, Cat DAL1100) was added for 6 h, and the plates were read with a fluorescence microplate reader at 546/580 nm (excitation/emission). For PBMC proliferation, cells were plated and activated as above but incubated for only 16 h prior to addition of Alamar Blue. Plates were read after 6 h.

Row | SMILES | outcome | AC50
1 | Cc1occc(=O)c1O | inactive | 
2 | O=C(NS(=O)(=O)/C=C/c1cccs1)c1ccc(F)cc1Br | inactive | 
3 | Cc1cc(SC2=C(O)C[C@@](CCc3ccc(N)cc3)(C(C)C)OC2=O)c(C(C)(C)C)cc1CO | inactive | 
4 | COC(=O)CCCC(=O)OC | inactive | 
5 | COC(=O)CCC(=O)OC | inactive | 
6 | O=C1c2c(O)cccc2Cc2cccc(O)c21 | inactive | 
7 | NC1CCCCC1 | inactive | 
8 | Nc1nc(Cl)nc2c1ncn2[C@H]1C[C@H](O)[C@@H](CO)O1 | inactive | 
9 | O=Cc1ccccc1C=O | inactive | 
10 | CC1(C)C(=O)NC(=O)N1CO | inactive | 
11 | CC(=O)[C@@]1(O)CC[C@H]2[C@@H]3CCC4=CC(=O)CC[C@]4(C)[C@H]3CC[C@@]21C | inactive | 
12 | CC(C)COC(=O)CCCCC(=O)OCC(C)C | inactive | 
13 | CC(=O)O | inactive | 
14 | CC(=O)OCC(COC(C)=O)OC(C)=O | inactive | 
15 | O=C(Oc1ccccc1)c1cccc(C(=O)Oc2ccccc2)c1 | inactive | 
16 | CN(C)CCCN(C)CCCN(C)C | inactive | 
17 | CCCCCCCCCC[N+](C)(C)[O-] | inactive | 
18 | S=c1[nH]c2ccccc2s1 | inactive | 
19 | CCCCCCCCCCCCCCCCO | inactive | 
20 | CC(C)c1cccc(C(C)C)c1 | inactive | 

Row | SMILES | outcome | AC50
21 | N[C@@H](Cc1c[nH]c2ccccc12)C(=O)O | inactive | 
22 | CCc1nc(N)nc(N)c1-c1ccc(Cl)cc1 | inactive | 
23 | CCCC(=O)O | inactive | 
24 | O=C1CCCCC1 | inactive | 
25 | CC1=C(C)S(=O)(=O)CCS1(=O)=O | inactive | 
26 | Cn1cnc2c1c(=O)[nH]c(=O)n2C | inactive | 
27 | CO[C@@H]1COCC[C@@H]1N[C@@H]1CC[C@@](C(=O)N2CCc3ncc(C(F)(F)F)cc3C2)(C(C)C)C1 | inactive | 
28 | Cc1cn([C@H]2C=C[C@@H](CO)O2)c(=O)[nH]c1=O | inactive | 
29 | Cc1c(C)c2c(c(C)c1O)CCC(C)(COc1ccc(CC3SC(=O)NC3=O)cc1)O2 (stereo not given) |  | 31.8 µM (active)
30 | C/C=C/C=C/C(=O)O | inactive | 
31 | CC(C)OC(=O)C(C)(C)Oc1ccc(C(=O)c2ccc(Cl)cc2)cc1 |  | 17 µM (active)
32 | CCC(C)N(C)C(=O)c1cc2ccccc2c(-c2ccccc2Cl)n1 (stereo not given) | inactive | 
33 | NCCOCCOCCN | inactive | 
34 | C=CCCCCCCCCCCCC | inactive | 
35 | CCCCCCCCCCCCCCOS(=O)(=O)O |  | 20 µM (active)
36 | CCCCC(CC)CO (stereo not given) | inactive | 
37 | CC(=O)O[C@]1(C(C)=O)CC[C@H]2[C@@H]3C=C(Cl)C4=CC(=O)[C@@H]5C[C@@H]5[C@]4(C)[C@H]3CC[C@@]21C | inactive | 
38 | OCC(CO)n1cnc(-c2ccc(F)cc2)c1-c1ccnc(Oc2ccccc2)n1 | inactive | 
39 | C/C=C/c1ccc(OC)cc1 | inactive | 
40 | CCN(CC)CCOc1ccc(C(=C(Cl)c2ccccc2)c2ccccc2)cc1 |  | 11.6 µM (active)
